# KLF5 inhibitor = suppresses KLF5 promoter-driven expression | DLD-1 KLF5 promoter-luciferase reporter, luminescence | inhibition, % at 5 µM | 290,000 compounds, 0.23% hits;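 active = inhibition above a per-plate limit of that plate's mean compound inhibition plus 3 SD, cut at about 60% in these data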;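 also: 0% = DMSO wells and 100% = LY294002 at 200 µM; higher means less KLF5 promoter-driven luciferase light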
# Gli-Sufu block = Gli-Sufu pathway antagonism; Sufu-KO-LIGHT fibroblasts, Gli luciferase reporter luminescence; inhibition, % at 5 µM; 340,000 compounds, 0.74% hits; AID 588413;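 active = inhibition above about 55%, limit read from the data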;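 also: 0% = DMSO-treated cells and 100% = wells with medium but no cells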
# aSyn UTR inh = 5' untranslated region of α-synuclein, MLPCN primary screen | inhibition, % (tested at 7.5 µM) | AID 1813 | alpha-synuclein 5'UTR reporter, inhibitor activity | 300,000 compounds, 0.82% hits; in the data active = inhibition above about 60%;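 also: H4 neuroglioblastoma cells stably carrying SNCA 5'UTR luciferase fusion; 0% = DMSO wells and 100% = positive control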
# Mdm2 MdmX PPI = disrupts the human Mdm2-MdmX interaction | O15151+Q00987 | SaOS-2 split-luciferase Mdm2/MdmX complementation, luminescence | inhibition, % at 8 µM | 330,000 compounds, 3% hits | AID 485346;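 active = inhibition of at least 50% at 8 µM in the primary screen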
# Target sequence (O15151 whole entry, looked up): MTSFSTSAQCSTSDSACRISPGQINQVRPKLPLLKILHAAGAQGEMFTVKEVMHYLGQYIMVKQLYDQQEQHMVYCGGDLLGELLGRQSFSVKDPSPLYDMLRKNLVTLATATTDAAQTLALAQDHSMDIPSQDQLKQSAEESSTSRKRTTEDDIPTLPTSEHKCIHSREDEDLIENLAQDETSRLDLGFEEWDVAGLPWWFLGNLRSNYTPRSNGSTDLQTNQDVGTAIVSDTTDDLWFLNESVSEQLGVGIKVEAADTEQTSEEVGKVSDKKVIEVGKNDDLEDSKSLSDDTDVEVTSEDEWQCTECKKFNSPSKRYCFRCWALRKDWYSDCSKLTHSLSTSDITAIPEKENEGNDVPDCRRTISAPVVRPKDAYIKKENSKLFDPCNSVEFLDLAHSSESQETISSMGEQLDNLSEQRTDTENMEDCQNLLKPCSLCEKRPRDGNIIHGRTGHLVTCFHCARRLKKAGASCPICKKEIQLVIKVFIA
# Target sequence (Q00987 whole entry, looked up): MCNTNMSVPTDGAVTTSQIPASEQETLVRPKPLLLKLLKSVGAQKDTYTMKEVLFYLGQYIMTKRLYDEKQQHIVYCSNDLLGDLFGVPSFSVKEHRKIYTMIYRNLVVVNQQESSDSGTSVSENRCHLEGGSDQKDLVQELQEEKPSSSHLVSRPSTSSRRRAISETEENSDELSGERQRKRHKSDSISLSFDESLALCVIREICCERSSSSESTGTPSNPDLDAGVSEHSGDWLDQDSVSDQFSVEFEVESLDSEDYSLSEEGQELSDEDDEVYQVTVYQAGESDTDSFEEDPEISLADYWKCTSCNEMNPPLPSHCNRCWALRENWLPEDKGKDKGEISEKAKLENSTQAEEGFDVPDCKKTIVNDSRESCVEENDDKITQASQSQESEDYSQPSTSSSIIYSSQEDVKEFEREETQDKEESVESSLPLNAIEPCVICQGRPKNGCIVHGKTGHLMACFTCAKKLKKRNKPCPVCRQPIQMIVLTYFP
# 697 NFkB inh = inhibitors of the PMA/ionomycin-induced NF-kB reporter in 697 B cells; 330,000 compounds, 0.33% hits; 697 B-cell NF-kB luciferase reporter, 16 h; AID 435022; inhibition, % at 4 µM; in the data active = inhibition above about 35%
# Jurkat NFkB inh = inhibitors of the PMA/ionomycin-induced NF-kB reporter in Jurkat cells. PMA/ionomycin-induced NF-kB luciferase reporter, luminescence. inhibition, % at 4 µM. AID 435003. 330,000 compounds, 0.53% hits; in the data active = inhibition above about 50%
# Mdm2 MdmX conf = human Mdm2/MdmX binding inhibition, confirmed. 10,000 compounds, 55% hits. inhibition, % at 8 µM. shares compounds with Mdm2 MdmX PPI. luminescent assay; in the data active = inhibition above about 40%
# FLuc counter = counter-screen for Mdm2/MdmX inhibitors: full-length luciferase; inhibition, % at 8 µM; AID 504607; 6,200 compounds, 77% hits; SaOS-2 full-length luciferase counterscreen, luminescence; shares compounds with Mdm2 MdmX PPI;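 active = mean inhibition at 8 µM reaching about 37%, which flags the compound as non-specific, limit read from the data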;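 also: p53-null SaOS-2 cells with luciferase driven by a doxycycline-inducible promoter; compound on cells about two nights before reading with doxycycline added after day one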
# * = called active by the depositor; . = no result shown. This is a sample that favours compounds with a hit; in the whole collection about 4.1% have one here.
SMILES,KLF5 inhibitor,Gli-Sufu block,aSyn UTR inh,Mdm2 MdmX PPI,697 NFkB inh,Jurkat NFkB inh,Mdm2 MdmX conf,FLuc counter
COc1ccc(NC(=O)CSc2ccc(-c3ccccn3)nn2)cc1OC,-25,3,-29,28,6,2,.,.
OCCCNc1ncnc2scc(-c3ccc(Cl)cc3)c12,-3,-11,19,71*,-29,-1,60*,33
CCCCCCCNC(=O)C1(CC2CC(c3ccccc3)=NO2)CCNCC1 (stereo not given),.,14,.,54*,2,8,11,.
COc1cc(OC)c2c(-c3ccccc3)cc(=O)oc2c1C(CCN1CCCCC1)c1ccc2c(c1)OCO2 (stereo not given),.,7,25,99*,-6,17,30,.
Cc1ccc(C(C)C)c(OCCCNCc2cccnc2)c1,3,33,8,5,15,10,.,.
Cc1cccc(C(=O)N[C@H](C(=O)OCC(=O)NC(=O)c2cccn2C)C(C)C)c1,-29,-4,19,-14,19,0,.,.
COC(=O)C1(c2ccccc2)NC(c2ccc(O)cc2)C2C(=O)N(c3ccc4c(c3)OCO4)C(=O)C21 (stereo not given),16,-20,7,-42,0,-6,.,.
Cc1csc(=O)n1CC(=O)OCC(=O)c1ccc(Br)cc1,.,-5,-13,26,9,-2,.,.
COc1ccc(Cn2c(C)c(C)c(C#N)c2NC(=O)Nc2ccccc2)cc1,13,-12,11,36,11,10,.,.
Cc1ccc(NC(=S)N2CC(C)OC(C)C2)cc1C (stereo not given),-38,2,.,8,-10,-4,.,.
COc1ccc(/C=C/C(=O)OCC(=O)c2ccc3c(c2)NC(=O)CO3)cc1,-4,-12,-16,92*,7,24,13,.
Cc1ccc(S(=O)(=O)c2nc(-c3ccco3)oc2NCC2CCCO2)cc1 (stereo not given),-8,-6,.,.,.,.,.,.
CO/N=C/C(=N\Nc1ccc(OC)cc1)C(=O)c1ccc(OC)cc1,-16,-8,-71,55*,17,35,52*,100*
O=C(CN1C(=O)c2cccc3cccc1c23)N1CCN(c2ccc(F)cc2)CC1,-18,8,8,6,15,-5,.,.
O=[N+]([O-])c1cc(S(=O)(=O)C(F)(F)F)ccc1Sc1nc2ccccc2s1,-18,3,-11,96*,-7,-2,10,.
COc1ccc(C(=O)NCC(=O)N/N=C/c2cccc(OC(=O)c3ccco3)c2)cc1OC,-30,-9,5,-16,-8,0,.,.
Cc1nc2c(-c3ccc(Cl)cc3)c(C)[nH]n2c(=O)c1Cc1ccccc1,35,20,78*,53*,16,4,61*,55*
COc1ccc(OC)c(CCNC(=O)CN2C(=O)COc3ccc(S(=O)(=O)N4CCOCC4)cc32)c1,-8,9,-8,-16,-15,8,.,.
CCn1c(=O)c(C(=O)CN2CCN(S(=O)(=O)c3ccc(C)cc3C)CC2)c(N)n(Cc2ccccc2)c1=O,6,8,24,53*,26,29,43*,75*
O=C(Nc1ccc(N2CCN(C(=O)c3ccccc3)CC2)cc1)c1ccc2c(c1)OCCO2,-93,7,-42,8,-79,-23,.,.
Cc1ccc(Nc2nc(N)nc(COC(=O)c3ccc(Br)o3)n2)cc1,.,-29,.,4,-75,-18,.,.
Cc1ccc2nc(-c3cccc(SC4CCCCC4)c3)c(NCc3ccccc3)n2c1,.,20,.,22,-53,-17,.,.
CCCOC1CCCN(Cc2nc(-c3ccc(C(=O)OC)cc3)no2)C1 (stereo not given),8,0,-2,22,11,14,.,.
CC(=O)Oc1c(I)cc(I)cc1C(=O)Nc1ccc(Cl)cc1,13,16,19,90*,-39,-5,53*,19
Cc1ccc(N=Cc2c(O)n(-c3ccc4c(c3)OCO4)c(=O)c3ccccc23)cc1,7,-24,48,69*,11,5,42*,36*
SMILES,KLF5 inhibitor,Gli-Sufu block,aSyn UTR inh,Mdm2 MdmX PPI,697 NFkB inh,Jurkat NFkB inh,Mdm2 MdmX conf,FLuc counter
O=C(C[C@H]1C[C@H](C(=O)N2CCCCC2)[C@@]2(CCc3ccccc3)c3[nH]c4ccc(Cl)cc4c3CCN2C1=O)NCCN1CCOCC1,.,0,.,83*,23,.,42*,42*
CC(=O)Nc1ccc2[nH]c(C)cc(=O)c2c1,11,19,-26,5,19,13,.,.
CN(CC(=O)Nc1sccc1C(N)=O)S(=O)(=O)c1ccc(Cl)cc1,.,2,.,-27,10,0,.,.
CC(C)(C)OC(=O)N1CCC(CC2CC(c3cccc(Br)c3)=NO2)(C(=O)NCC2CCCCC2)CC1 (stereo not given),-16,24,-19,20,1,-4,.,.
O=C(C1CCCN(c2ncnc3c2nc2n3CCCCC2)C1)N1CCN(c2cccc(Cl)c2)CC1 (stereo not given),-30,27,12,57*,-42,-4,9,.
COC(=O)C1=C(C)N(Cc2ccccc2)C(=NCCCCO)N[C@H]1c1cccc(C(F)(F)F)c1,.,6,.,52*,5,-6,34,.
COc1ccc(-c2ccc3oc(-c4ccc(OC)cc4)c(C#CC4(O)CCCCC4)c3c2)cc1,.,-11,35,70*,2,4,32,.
COC(=O)[C@@]1(Cc2ccccc2)[C@H]2C(=O)N(Cc3ccccc3)C(=O)[C@H]2[C@H]2CN=C(SCc3ccc(Cl)cc3)N21,.,8,.,99*,7,.,99*,53*
Cn1ccsc1=NC(=O)c1ccc(S(C)(=O)=O)c([N+](=O)[O-])c1,-1,6,-21,51*,13,22,23,.
CN(C)CCNC(=O)COc1ccc(C23CC4CC(CC(C4)C2)C3)cc1,-41,6,-55,66*,6,-5,23,.
O=C(Cc1ccc(S(=O)(=O)N2CCOCC2)s1)Nc1cc(C(F)(F)F)ccc1N1CCCC1,.,3,-9,-16,-19,-8,.,.
Cc1[nH]c2ccccc2c1C(=O)COC(=O)c1ccc2c(=O)n3c(nc2c1)CCC3,0,-8,30,59*,-72,-18,33,.
COc1cccc(C(=O)c2c(-c3ccccc3)ncc3cc(OC)c(OC)cc23)c1,.,1,.,22,11,.,.,.
O=C(Nc1ccccc1N1CCOCC1)c1cnccn1,15,-6,16,5,17,10,.,.

# Screens: PubChem, several laboratories
